In the library only some 0.69% were active in any assay of this set; here they are far more common.
TCR act = T cell receptor activation; 330,000 tested, under 10 active; AID 504894; primary human leukocytes, anti-CD3, IL-2 HTRF, 48 h; Potency, µM (series often up to 9.22 µM), inactives show top-dose activation of IL-2 secretion, usual class: activators; further: % of control where 0% means no effect
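IL-2 release read by HTRF sandwich (Eu cryptate donor, d2 acceptor, 665 nm emission) after 48 hr exposure of primary human leukocytes to compound together with anti-CD3 beads in the absence of co-stimulatory signals.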
Tb PFK inh-1 = blocks T. brucei phosphofructokinase. O15648. T. brucei PFK, ADP-Glo luminescence. Potency, µM (top dose mostly 57.5 µM), inactives show top-dose activity, negative = inhibition, hits mostly inhibitors. 0.17% of 330,000 active. AID 485367;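 further: potency means the concentration at half of the fitted maximal effect; 0% = uninhibited 1x PFK enzyme wells and -100% = no-enzyme wells; nearly all actives have a fitted effect of over 60% in size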
Target sequence (O15648 whole entry, looked up): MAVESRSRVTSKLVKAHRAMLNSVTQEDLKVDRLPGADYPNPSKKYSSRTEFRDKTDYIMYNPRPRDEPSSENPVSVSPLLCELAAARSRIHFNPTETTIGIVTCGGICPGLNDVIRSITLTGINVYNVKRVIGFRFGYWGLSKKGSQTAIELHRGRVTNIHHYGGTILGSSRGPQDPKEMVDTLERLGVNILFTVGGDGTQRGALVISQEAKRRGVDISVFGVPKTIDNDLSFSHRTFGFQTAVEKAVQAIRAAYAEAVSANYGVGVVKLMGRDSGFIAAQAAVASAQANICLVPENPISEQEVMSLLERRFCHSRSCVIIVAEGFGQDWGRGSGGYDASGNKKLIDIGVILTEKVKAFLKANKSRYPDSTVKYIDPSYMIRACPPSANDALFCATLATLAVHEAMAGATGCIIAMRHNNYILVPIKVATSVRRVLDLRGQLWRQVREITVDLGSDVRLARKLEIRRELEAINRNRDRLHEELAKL
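Luminescent ADP detection (ADP-Glo, two-step: ATP depletion then ADP-to-ATP conversion for luciferase) reported PFK activity after 45 min room-temperature reaction of 1.25 nM enzyme with 0.5 mM F6P and 0.1 mM ATP at pH 8.0.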
a7 integrin act = activates integrin-mediated alleviation for muscular dystrophy | Potency, µM (doses to about 38.3 µM), for the others: at the top dose activation, actives largely listed as activators | AID 624291 | alpha7betagal myoblasts, beta-gal FDG fluorescence, 48 h | 0.064% of 350,000 active;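 further: potency means the concentration at half of the fitted maximal effect; 100% = response of the positive control SU9516; nearly all actives have a fitted effect of over 60% in size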
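alpha7betagal+/- myoblasts (passage 13, 250/well) treated 48 h at 37C with compounds at 1:260 dilution of DMSO stock. Lysed, then beta-galactosidase activity read as FDG fluorescence (ex 480/em 540) after 30 min, with pre-read for autofluorescence.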
PKM2 activator = activators of human pyruvate kinase M2 | 0.34% of 260,000 active | Potency, µM (series often up to 57.5 µM), inactives show top-dose activation, actives largely listed as activators | AID 1631 | purified PKM2, Kinase-Glo ATP luminescence, activation; response scale: 0% is enzyme alone, no compound | P14618; further: potency means the concentration at half of the fitted maximal effect; on the % scale 0 is the no-effect control and ±100 the full control effect; nearly all actives have a fitted effect of over 55% in size
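ATP formation by purified human PK-M2, quantified via coupled luciferase luminescence after 1 h at room temperature with 0.1 mM ADP and 0.5 mM PEP final.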
IL2 activator = IL-2 activation | IL-2 activation reporter assay, cell-based qHTS; stimulated with anti-CD3/CD4/CD28 beads; in transgenic mouse T cells | activation, % (series mostly up to about 46 µM) | 0.065% of 360,000 active | AID 652025; in the data active means activation above about 50%; inconclusive means mostly about 30% to 49%; further: 0% is about no effect
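EGFP and DsRed fluorescence is measured by plate cytometry in unstimulated transgenic mouse T cells exposed to compound for 60 minutes, then stimulated 18 hours at 37 degrees C with anti-CD3/anti-CD4 beads plus anti-CD28.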
AT treatment = potential ataxia-telangiectasia treatments restoring KAP-1 phosphorylation | F2112 A-T fibroblasts, KAP-1 phosphorylation AlphaLISA; neocarzinostatin DNA damage 30 min before lysis | AID 485349 | Potency, µM (titrated, usually from 57.5 µM), inactives show top-dose activation, actives largely listed as activators | 0.19% of 320,000 active; further: potency means the concentration at half of the fitted maximal effect; % of control where 0% means no effect; nearly all actives have a fitted effect of over 45% in size
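ATM-like activity read as KAP-1 phosphorylation via AlphaLISA donor/acceptor antibody pairs after lysis and 6 hr at 25C. Cells were ATM-null patient fibroblasts (F2112, hTERT), dosed 60 min, then exposed to the DSB inducer NCS for 30 min.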
Tb PFK KinaseGlo = orthogonal confirmation of T. brucei phosphofructokinase inhibitors | Tb PFK enzyme, ATP depletion, Kinase-Glo Plus luminescence | 47% of 1,100 active | Potency, µM (series often up to 57.5 µM), inactives show at the top dose inhibition | shares compounds with Tb PFK inh-1; calls by dose curve; further: potency means the concentration at half of the fitted maximal effect; nearly all actives have a fitted effect of over 60% in size
Tb PFK inh-2 = T. brucei PFK enzyme inhibition, hit validation | shares compounds with Tb PFK inh-1 | purified T. brucei PFK, ADP-Glo luminescence, 45 min | Potency, µM (titrated, usually from 57.5 µM), without a hit: top-dose activity change, negative = inhibition, usual class: inhibitors | 41% of 1,100 active | AID 504637;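 further: potency means the concentration at half of the fitted maximal effect; plate controls were full PFK enzyme control for no effect and no enzyme control for full effect; nearly all actives have a fitted effect of over 60% in size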
Starred values were filed as active, the others as inactive; [ ] = another dose, or the depositor's remark. Unless noted, the call rests on the fitted dose curve; in most records, active means well fitted curve in the direction sought with a large enough effect; inconclusive means small, poorly fitted or top-dose-only effect, or another doubt; inactive means no such curve, though single readings can be large; an effect the other way counts as inactive or inconclusive.

`CC12C=CC(=O)C=C1CC(O)C1C2CCC2(C)C1CCC2(C)O` (stereo unspecified) gave TCR act -0.1%, a7 integrin act 10.2% and IL2 activator 0.2.
Screening Cc1ncc(CN2CCCC(C(=O)c3cccc(Cl)c3)C2)s1 (stereo unspecified) returned TCR act -0.9%, Tb PFK inh-1 2.0%, a7 integrin act 2.2%, PKM2 activator -4.9%, IL2 activator 0.4 and AT treatment 3.0%.
Screening CCN1C(=O)N/C(=C/c2ccc(C)o2)C1=O returned TCR act -0.6%[46.1 µM], Tb PFK inh-1 13.5µM*, a7 integrin act 16.6%, PKM2 activator inconclusive, IL2 activator -0.5, AT treatment 7.7%, Tb PFK KinaseGlo inconclusive and Tb PFK inh-2 inconclusive.
Cc1nn(Cc2ccccc2)c(Cl)c1C(=O)O was read as TCR act 7.2%, Tb PFK inh-1 0.7%, a7 integrin act 2.6%, PKM2 activator -2.5%, IL2 activator 2.1 and AT treatment -7.5%.
Cc1cc(C)c2c(=O)n(CC(=O)N3CCC(N4CCCCC4)CC3)sc2n1 was read as TCR act -0.8%, Tb PFK inh-1 2.39µM*, a7 integrin act -68.5%, PKM2 activator -19.7%, IL2 activator -2.3, AT treatment -4.8%, Tb PFK KinaseGlo inconclusive and Tb PFK inh-2 3.01µM*.
`CCOC(=O)c1c(N)n(Cc2ccco2)c2nc3ccccc3nc12` gave TCR act 0.7%, Tb PFK inh-1 -5.2%, a7 integrin act -6.5%, PKM2 activator -1.8%, IL2 activator -4.6 and AT treatment 34.5%.
For Cc1ccc(/C=C2/NC(=O)N(c3ccccc3)C2=O)o1 the results were TCR act 4.3%, Tb PFK inh-1 inconclusive, a7 integrin act 18.5%, PKM2 activator inconclusive, IL2 activator -3.0, AT treatment 0.6%, Tb PFK KinaseGlo inconclusive and Tb PFK inh-2 inconclusive.
Screening Cc1ccc(/C=C2/NC(=O)N(Cc3ccccc3F)C2=O)o1 returned TCR act -0.3%[46.1 µM], Tb PFK inh-1 inconclusive, a7 integrin act -20.3%, PKM2 activator 3.55µM*, IL2 activator -3.0, AT treatment -0.2%, Tb PFK KinaseGlo inconclusive and Tb PFK inh-2 -27.2%.
`O=[N+]([O-])c1cn(Cc2ccc(Cl)cc2)cn1` gave TCR act -0.2%, Tb PFK inh-1 inconclusive, a7 integrin act 18.4%, PKM2 activator -2.6%, IL2 activator 0.4, AT treatment 6.0%, Tb PFK KinaseGlo inconclusive and Tb PFK inh-2 inconclusive.
`CS(=O)(=O)c1ccc(C2=C(CNC(=O)c3nccs3)[C@H]3CC[C@@H](C2)N3CCOc2ccccc2)cc1` gave a7 integrin act -6.6% and IL2 activator -1.1.
For CC(=O)CSc1nnc(Cc2ccc([N+](=O)[O-])cc2)o1 the results were TCR act -4.2%, Tb PFK inh-1 inconclusive, a7 integrin act -16.9%, PKM2 activator 0.5%, IL2 activator -1.0, AT treatment -6.7%, Tb PFK KinaseGlo inconclusive and Tb PFK inh-2 -25.3%.
For CC(NC(=O)C1CCN(C(=O)c2cccs2)CC1)c1ccc(S(N)(=O)=O)cc1 (stereo unspecified) the results were TCR act 1.7%, Tb PFK inh-1 inconclusive, a7 integrin act -13.2%, IL2 activator -0.3, AT treatment 6.4%, Tb PFK KinaseGlo -32.5% and Tb PFK inh-2 inconclusive.

Screens from PubChem BioAssay.
